The values that follow come from PubChem BioAssay AID624330 (Southern Research Specialized Biocontainment Screening …, 2012).

The whole screen tested about 340,000 compounds, of which about 2,100 (0.62%) were called active.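 Rule for the calls: active = first-screen hits whose inhibition reached a set limit at any dose in the follow-up dose series; inconclusive = inhibition above the set first-screen limit but never retested; inactive = the rest.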 The list is a sample of the results. Potency and affinity values are given separately.

Usually inhibition stands for the change of the read-out against control, counted positive when it falls.

In this assay the target is Rac GTPase-activating protein 1 (Homo sapiens) (UniProt Q9H0H5). Kind of assay: blockers of MgcRacGAP-driven Rac1 GTP hydrolysis – biochemical, ADP Hunter fluorescence, primary and confirmatory, confirmation (AID 624330).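 Note: fluorescence reports GDP produced by GAP-driven GTP hydrolysis.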 The settings on record: MgcRacGAP-stimulated Rac1 GTP hydrolysis, at 30 µM, hits give high values, GST-tagged Rac1 F28L mutant substrate.
Rac GTPase-activating protein 1 (Homo sapiens), sequence (Q9H0H5 whole entry, looked up): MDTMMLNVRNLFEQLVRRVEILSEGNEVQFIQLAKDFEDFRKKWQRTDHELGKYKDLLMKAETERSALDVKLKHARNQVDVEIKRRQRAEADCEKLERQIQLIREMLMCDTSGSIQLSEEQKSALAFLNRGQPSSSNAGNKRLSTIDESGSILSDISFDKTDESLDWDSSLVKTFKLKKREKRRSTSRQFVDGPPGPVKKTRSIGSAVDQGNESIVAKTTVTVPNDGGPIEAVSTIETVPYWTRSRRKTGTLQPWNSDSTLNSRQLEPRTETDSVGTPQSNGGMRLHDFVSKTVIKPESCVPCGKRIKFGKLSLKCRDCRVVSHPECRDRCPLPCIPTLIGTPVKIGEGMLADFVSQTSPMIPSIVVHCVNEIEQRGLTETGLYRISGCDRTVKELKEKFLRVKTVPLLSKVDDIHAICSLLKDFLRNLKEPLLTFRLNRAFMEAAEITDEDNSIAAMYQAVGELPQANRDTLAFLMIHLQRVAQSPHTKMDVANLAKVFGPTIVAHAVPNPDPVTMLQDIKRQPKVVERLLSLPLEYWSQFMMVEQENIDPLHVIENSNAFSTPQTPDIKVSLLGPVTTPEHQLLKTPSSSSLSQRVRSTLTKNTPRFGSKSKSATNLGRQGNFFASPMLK
Regarding `N/C(=N\OC(=O)Cc1ccc(-c2ccccc2)cc1)c1cccnc1`, the inhibition is 5.49% (inactive).

On to `CCNC(=S)N1C2CCC1CC(NC(=O)NC1CCCCC1)C2` (centres undefined), for which the inhibition was 1.32% (inactive).

For `c1ccc(-n2ncc3c(N4CCN(CCOc5cccc6ccccc56)CC4)ncnc32)cc1`, the inhibition was -0.49% (inactive).

As to `CCCCOC(=O)c1cc(Cl)c(O)c(OC)c1`, the inhibition was 13.4% (inactive).

`CC(NC(=O)c1ccc(F)cc1)c1ccc(F)cc1` (centres undefined): the inhibition is 4.7% (inactive).

Turning to `O=C(Nc1ccccc1)C(Cc1ccccc1)c1ccccc1` (centres undefined), the inhibition is -2.68% (inactive).

Take `CCOc1ccc(N2CC(C(=O)Nc3cc(OCC)c(N4CCOCC4)cc3OCC)CC2=O)cc1` (centres undefined): the inhibition was 2.59% (inactive).

As for `CCN1CCN(C(=O)C2(NC(=O)Nc3ccccc3Cl)CCCCC2)CC1`, the inhibition is 2.74% (inactive).

As to `O=c1ccc(-c2ccccc2)no1`, the inhibition is 1.17% (inactive).

In the case of `Cc1ccc(S(=O)(=O)CCC(=O)OCC(=O)Nc2cc(F)ccc2C)cc1`, the inhibition is 1.06% (inactive).

In the case of `CCOC(=O)CC1C(=O)NCCN1S(=O)(=O)c1cccc(C(F)(F)F)c1` (centres undefined), the inhibition is 7.16% (inactive).

Turning to `O=C(Nc1ncnc2sc3c(c12)CCCC3)c1ccncc1`, the inhibition was -0.48% (inactive).

As for `O=C(NN1C(=O)/C(=C/c2cccc(O)c2)SC1=S)c1ccccc1O`, the inhibition is 5.04% (inactive).

Consider `O=C(NN1C(=O)/C(=C/c2ccc(O)cc2)SC1=S)c1cccc(O)c1`, for which the inhibition was 30.8% (inactive).

As to `COc1cc(/C=C2\SC(=S)N(NC(=O)c3ccccc3OC)C2=O)ccc1O`, the inhibition was 8.13% (inactive).

Turning to `O=C(CCCN1C(=O)/C(=C\c2ccccc2)SC1=S)Nc1ccc(O)cc1C(=O)O`, the inhibition is 12.8% (inactive).

For `O=C(O)c1ccc(/C=C2\SC(=S)N(NC(=O)c3ccccc3)C2=O)cc1`, the inhibition was 8.51% (inactive).

As to `Cc1ccc(/C=C2\SC(=S)N(CCC(=O)NNC(=O)c3ccc(O)cc3)C2=O)cc1`, the inhibition is 6.6% (inactive).

For the compound `CCOC(=O)CSc1nc2cc(S(=O)(=O)Nc3ccccc3OC)ccc2o1`, the inhibition was 5.81% (inactive).

Take `Clc1cccc(CSc2ncnc3c2ncn3C2CCCCO2)c1` (centres undefined): the inhibition was 2.71% (inactive).

`NS(=O)(=O)c1ccc(CCNC(=O)CN2CCN(Cc3cccc4ccccc34)CC2)cc1`: the inhibition was 3.28% (inactive).

In the case of `O=C(O)/C=C/c1ccc([N+](=O)[O-])o1`, the inhibition was 12.4% (inactive).

Consider `O=C1NC(=S)S/C1=C\c1cccc([N+](=O)[O-])c1`, for which the inhibition is 11.9% (inactive).

As to `Cc1cc2[nH]c3ccccc3c2cn1`, the inhibition is 17% (inactive).

Consider `COC(=O)c1c(NC(=O)C2CCCCC2)sc2c1CCN(C(C)C)C2`, for which the inhibition was 8.85% (inactive).

As to `Cc1cccc(C)c1OCC(O)CN1CCN(C(=O)c2ccccc2)CC1` (centres undefined), the inhibition is -23.8% (inactive).

Regarding `CCN1CCN(CC(O)COc2cccc(OC)c2)CC1` (centres undefined), the inhibition was 8.83% (inactive).

As for `CCOC(=O)N1CCN(CC(O)COc2c(C)cc(C)cc2C)CC1` (centres undefined), the inhibition is 3.3% (inactive).

In the case of `COc1cccc(OCC(O)CN2CCOCC2)c1` (centres undefined), the inhibition was 6.97% (inactive).

On to `O=C(c1ccccc1)N1CCN(CC(O)COc2ccc(Br)cc2)CC1` (centres undefined), for which the inhibition was 1.08% (inactive).

Turning to `CC(=O)N1CCN(CC(O)COc2ccc(OCc3ccccc3)cc2)CC1` (centres undefined), the inhibition was 3.99% (inactive).

Consider `CCN(CC)CCNC(=O)NC(=O)c1ccc(Cl)cc1`, for which the inhibition is -9.05% (inactive).

For the compound `O=C(NCc1ccccc1F)C(=O)NCC1OCCCN1S(=O)(=O)c1cccs1` (centres undefined), the inhibition is -0.33% (inactive).

As to `COc1ccc(NC(=O)COc2nsnc2N2CCCCC2)cc1`, the inhibition was 17.2% (inactive).

With `Cc1ccc(N(Cc2ccc(C(=O)NCC3CCCO3)cc2)S(C)(=O)=O)cc1C` (centres undefined), the inhibition was -2.07% (inactive).

For `CC(=O)NC1C(Oc2ccc(C=O)cc2)OC(COC(C)=O)C(OC(C)=O)C1OC(C)=O` (centres undefined), the inhibition is 0.46% (inactive).

With `COc1ccc(O[C@@H]2O[C@H](COC(C)=O)[C@@H](OC(C)=O)[C@H](OC(C)=O)[C@H]2NC(C)=O)cc1`, the inhibition is 5.33% (inactive).

In the case of `O=C(NCc1ccc(F)cc1F)Nc1cnccc1C(F)(F)F`, the inhibition was 0.3% (inactive).

Regarding `CC1(c2nnc(-c3ccccc3)o2)CC(c2c(Cl)cccc2Cl)=NO1` (centres undefined), the inhibition is 7.59% (inactive).

With `C(=N\N1CCN(c2ccccc2)CC1)/c1ccccc1`, the inhibition was 9.75% (inactive).

Turning to `Cc1ccc(/C=N/N2CCN(c3ccccn3)CC2)cc1`, the inhibition was 6.1% (inactive).

For the compound `C(=N\N1CCN(c2ccccn2)CC1)/c1ccccn1`, the inhibition was 13.7% (inactive).

`Cc1ccc(/C=N/N2CCN(c3ccccc3)CC2)cc1`: the inhibition was 14.1% (inactive).

On to `COc1ccc(CCNC(=O)C2CCN(S(=O)(=O)c3ccc(OC)c(OC)c3)CC2)cc1OC`, for which the inhibition was 1.02% (inactive).

Take `CCCOc1ccc(C2C(C(=O)c3ccc(C)o3)=C(O)C(=O)N2Cc2ccco2)cc1` (centres undefined): the inhibition is 9.74% (inactive).

Take `O=[N+]([O-])c1ccc(NN=C(C2CC2)C2CC2)c([N+](=O)[O-])c1`: the inhibition was 9.77% (inactive).

On to `COC(=O)c1sc2nc(-c3ccccc3)nc(N3CCN(C)CC3)c2c1C`, for which the inhibition is 6.27% (inactive).

With `COc1ccccc1N1C(=O)CC(Sc2ccccc2N)C1=O` (centres undefined), the inhibition was 2.06% (inactive).

`COc1ccc(Cc2c3cc(OC)c(OC)cc3cc[n+]2C)cc1OC`: the inhibition was -5.7% (inactive).

With `COc1cc2ccc(C(C)=O)c(O)c2cc1OC`, the inhibition was 8.81% (inactive).

Take `COc1ccc(C(=O)Nc2c(O)ccc3ccccc23)cc1OC`: the inhibition is 9.73% (inactive).

Take `COc1cc2ccc(=O)oc2cc1O`: the inhibition is 16.3% (inactive).

Regarding `O=C(CN(Cc1ccc(Cl)cc1)C(=O)CN1C(=O)COc2ccccc21)NC1CCCC1`, the inhibition was 8.29% (inactive).

`O=C(Nc1cccc(F)c1)Nc1ccc(Cl)cn1`: the inhibition is 0.09% (inactive).

Take `CC(=C/c1ccccc1)/C=N/N1CCN(Cc2ccc(C)cc2)CC1`: the inhibition was 7.95% (inactive).

For the compound `CCOC(=O)[C@H](O)[C@@H](O)c1cccc([C@H](O)[C@@H](O)C(=O)OCC)c1`, the inhibition is 11.8% (inactive).

With `CN(Cc1ccccc1)C(=O)c1cc(-c2ccc(Br)cc2)on1`, the inhibition is 7.89% (inactive).

As for `Cc1ccc(CSc2nnc(NC(=O)Cn3cnc4ccccc4c3=O)s2)cc1`, the inhibition is -8.67% (inactive).

With `CCOC(=O)c1c(-c2ccc(-c3ccccc3)cc2)csc1NC(=O)CCN1CCOCC1`, the inhibition is -2.88% (inactive).

Consider `CCOC(=O)c1c(-c2ccccc2)csc1NC(=O)CCN1CCOCC1`, for which the inhibition is 18.3% (inactive).

As for `COC(=O)Cn1c(=NC(=O)C2COc3ccccc3O2)sc2cc(S(N)(=O)=O)ccc21` (centres undefined), the inhibition is 3.94% (inactive).

Turning to `COC(=O)c1cc(-c2ccc(Cl)cc2)n(-c2ccc(S(N)(=O)=O)cc2)n1`, the inhibition was 5.18% (inactive).

Consider `O=S(=O)(N/N=C/c1ccc2c(c1)OCCO2)c1ccccc1`, for which the inhibition is 9.57% (inactive).

Consider `COC(=O)c1cc(S(=O)(=O)NCc2ccccc2)c[nH]1`, for which the inhibition was 11.6% (inactive).

On to `COc1cc(O)cc2cc3c(c(O)c12)C(=O)CC(C)(O)O3` (centres undefined), for which the inhibition is -0.09% (inactive).

In the case of `CCOc1ccc(S(=O)(=O)n2c([N+](=O)[O-])cnc2C)c(C)c1C`, the inhibition is 6.34% (inactive).

Take `Cc1[nH]c(=S)c(C#N)c(C)c1CC(=O)c1ccc(Br)cc1`: the inhibition is 8.21% (inactive).

As to `O=C(CN1C(=O)c2ccccc2S1(=O)=O)c1ccccc1`, the inhibition was 8.2% (inactive).

With `O=C(CN1C(=O)c2ccccc2S1(=O)=O)c1ccc(F)c(F)c1`, the inhibition is -3.06% (inactive).

For the compound `COCCN(C(=O)CSc1nnc(C)n1-c1ccccc1)c1c(N)n(Cc2ccccc2)c(=O)[nH]c1=O`, the inhibition was 9.16% (inactive).

Turning to `Cc1cc(OCC(=O)NCc2ccccn2)c2c(C)cc(=O)oc2c1`, the inhibition was 2.23% (inactive).

On to `CN(C)C/C=C(/c1ccc(Br)cc1)c1cccnc1`, for which the inhibition is 3.6% (inactive).

Regarding `CN(C)CCCO/N=C(\c1ccccc1)c1ccncc1`, the inhibition was 24.4% (inactive).

Consider `CC(C)c1ccc(NC(=O)NCc2ccccn2)cc1`, for which the inhibition is 8.07% (inactive).

Take `C[C@H](CO)N1C[C@H](C)[C@@H](CN(C)C(=O)Nc2ccc(C(F)(F)F)cc2)Oc2ccc(NC(=O)CCC(F)(F)F)cc2C1=O`: the inhibition is 5.69% (inactive).

For `COCC(C)OC(=O)C(C#N)c1nc2ccccc2nc1N1CCN(Cc2ccccc2)CC1` (centres undefined), the inhibition is 6.54% (inactive).

For the compound `COc1ccc(/C=N/NC(=O)CCn2nc(C)cc2C)cc1`, the inhibition was -2.7% (inactive).

In the case of `O=C(CCn1cnc2ccccc21)N/N=C/c1ccccc1O`, the inhibition was 0.87% (inactive).

For the compound `Cc1cc(C)n(CCC(=O)N/N=C/c2ccccc2O)n1`, the inhibition is 3.84% (inactive).

Consider `O=C(CCn1cnc(-c2ccccc2)c1-c1ccccc1)N/N=C/c1ccc(O)cc1`, for which the inhibition was 27.5% (inactive).

Consider `O=C(Cn1cc(C(F)(F)F)ccc1=O)N/N=C/c1ccc(F)cc1`, for which the inhibition was -1.82% (inactive).

Turning to `O=C(Cn1cc(C(F)(F)F)ccc1=O)N/N=C/c1ccc(Cl)cc1`, the inhibition was 11.1% (inactive).

With `Cc1cc(C)n(CCC(=O)N/N=C/c2ccc(O)cc2O)n1`, the inhibition was -27.4% (inactive).

Turning to `COc1ccc(/C=N/NC(=O)CCn2nc(C)cc2C)cc1O`, the inhibition was 26.5% (inactive).

`O=C(Nc1ccc(C(=O)N2CCCCC2)cc1)c1ccc([N+](=O)[O-])cc1`: the inhibition is 1.12% (inactive).

Regarding `Cc1ccccc1-c1cc(C(=O)O)nn1CC1CC(c2cccc([N+](=O)[O-])c2)=NO1` (centres undefined), the inhibition was 4.15% (inactive).

For the compound `COc1ccc(CCNC(=O)c2cc(C3CC3)nc3c2cnn3C(C)C)cc1`, the inhibition is 1.51% (inactive).

Consider `O=C(Nn1cnnc1)c1ccc(OC(F)(F)C(F)C(F)(F)F)cc1` (centres undefined), for which the inhibition was 7.79% (inactive).

With `CCCNC(=S)NNC(=O)c1cc(-c2cccnc2)nc2ccccc12`, the inhibition is 0.84% (inactive).

Turning to `CS(=O)(=O)c1cccc(C(=O)Nc2cccc(S(=O)(=O)N3CCCC3)c2)c1`, the inhibition was 3.17% (inactive).

As to `CC(=O)N1CCN(C(=O)c2ccc(NS(=O)(=O)c3ccc4c(c3)OCCO4)cc2)CC1`, the inhibition was 5.18% (inactive).

`COc1ccccc1/C=N/NC(=O)CSc1ccc2ccccc2n1`: the inhibition is 17.4% (inactive).

Consider `O=C(CSc1ccc2ccccc2n1)N/N=C/c1ccccc1O`, for which the inhibition was 4.3% (inactive).

For the compound `O=C(CNC(=O)c1ccc(Cl)cc1Cl)NCc1ccccn1`, the inhibition is -0.06% (inactive).
